Reference: the supplement of paper PMC10646978
± gives the standard deviation.

Assays:
Details in all cases: modulator concentration 10 µM
[1] = system: RAW-Dual (murine macrophage reporter line); test: NF-kB reporter (SEAP) activity fold change vs agonist alone; higher = enhanced NF-kB activity
Procedure, shortened: (§1)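 RAW-Dual murine macrophage reporter cells were plated at 50 000 per well in 384-well plates, pin-transferred compound to 10 μM final, and pre-incubated for 1 hour at 37 °C before a PRR agonist was added and the cells incubated overnight. NF-κB activity was read from supernatant SEAP with QUANTI-Blue at 620 nm absorbance, and IRF activity from Lucia luciferase with QUANTI-Luc by luminescence. Each signal was expressed as fold change by dividing by the mean agonist-only control on the same plate. Two replicate plates were averaged, with errors obtained by propagation.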

[2] = system: RAW-Dual (murine macrophage reporter line); test: IRF reporter (Lucia luciferase) activity fold change vs agonist alone; higher = enhanced IRF activity
Procedure, shortened: as §1

[3] = system: RAW-Dual (murine macrophage reporter line); test: viability score (confluency relative to resting cells, overnight) (fraction); higher = more viable, active = viable (0.7 or more)
Procedure, shortened: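 In 384-well plates, RAW-Dual macrophages received compound at a final 10 μM overnight. Two confluency masks were then made with IncuCyte software from IncuCyte images of all imaged wells. The viability score is defined as confluency relative to resting cells. Passing the cutoff required both masks to lie above 70% of resting cells.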

[4] = agonist: CpG ODN 1826 0.5 ug/mL

SMILES	NF-kB reporter [1, 4]	NF-kB reporter ([1]; agonist: LPS 0.1 ug/mL)	NF-kB reporter ([1]; agonist: MPLA […])	IRF reporter ([2]; agonist: 3'3'-cGAMP 10 ug/mL)	IRF reporter ([2]; agonist: LPS 0.1 ug/mL)	IRF reporter ([2]; agonist: MPLA […])	viability score [3]
Cc1c(-c2ccccc2)nc2ccccc2c1C(=O)Nc1ccc(F)cc1F	0.568 ± 0.25	0.889 ± 0.097	0.689 ± 0.11	0.918 ± 0.061	1.36 ± 0.1	1.12 ± 0.19	0.953 (active)
COc1ccc(CNCc2cccc(C(F)(F)F)c2)cc1	0.749 ± 0.083	1.04 ± 0.087	1.02 ± 0.045	1.12 ± 0.14	0.966 ± 0.071	1.37 ± 0.21	0.27 (inactive)
O=C(NCCN1CCN(c2ccc(Cl)cc2)CC1)c1cnccn1	0.974 ± 0.076	0.967 ± 0.086	1 ± 0.03	0.982 ± 0.049	1.01 ± 0.055	0.919 ± 0.097	0.998 (active)
COc1ccc(Cc2nnc(C3CCN(S(C)(=O)=O)CC3)s2)cc1	0.978 ± 0.069	1.04 ± 0.085	0.93 ± 0.12	1.06 ± 0.093	1.25 ± 0.076	1.09 ± 0.13	0.994 (active)
CCOc1ccccc1NC(=O)N1CCCC1CS(=O)(=O)c1ccccc1 (configuration not stated)	1.01 ± 0.062	1.15 ± 0.093	0.954 ± 0.046	1.09 ± 0.057	1.3 ± 0.087	1.14 ± 0.16	0.989 (active)
CCCOc1cccc(C(=O)Nc2scc(-c3ccccc3Cl)c2C(=O)OC)c1	0.817 ± 0.1	0.827 ± 0.039	1.05 ± 0.092	1.03 ± 0.059	1.54 ± 0.09	1.69 ± 0.2	1 (active)
CCOC(=O)C1=C(Nc2ccccc2)SC(=Cc2ccc(O)c(OCC)c2)C1=O	1.1 ± 0.093	1.03 ± 0.07	1.15 ± 0.18	1.1 ± 0.036	1.26 ± 0.12	1.12 ± 0.16	1.01 (active)
Cl.O=C1c2cccc3c2[C@H](CCC3)CN1[C@@H]1CN2CCC1CC2	1.03 ± 0.17	0.655 ± 0.053	0.823 ± 0.11	0.582 ± 0.022	0.918 ± 0.17	0.987 ± 0.12	0.974 (active)
CC(C)(C)N.CCCC(NC(C)C(=O)N1C(C(=O)O)CC2CCCCC21)C(=O)OCC (configuration not stated)	0.927 ± 0.074	0.864 ± 0.15	0.947 ± 0.094	0.996 ± 0.036	1.21 ± 0.16	1.3 ± 0.18	1.02 (active)
CCc1c(C)[nH]c2c1C(=O)C(CN1CCOCC1)CC2.Cl (configuration not stated)	0.108 ± 0.0046	0.221 ± 0.024	0.714 ± 0.042	0.752 ± 0.039	1.5 ± 0.24	1.4 ± 0.43	0.855 (active)
COC(=O)C1C(=O)C(=CNCc2ccccc2)C(=O)CC1(C)C (configuration not stated)	1.12 ± 0.1	0.99 ± 0.072	0.943 ± 0.035	1.04 ± 0.18	1.06 ± 0.049	0.992 ± 0.066	1 (active)
Cc1ccc(N2C(=O)CC(Nc3ccc(N4CCOCC4)cc3)C2=O)cc1 (configuration not stated)	1.04 ± 0.11	1.09 ± 0.09	0.823 ± 0.057	0.641 ± 0.016	1.2 ± 0.16	0.908 ± 0.11	1.01 (active)
C=CCNc1oc(Cc2cccc3ccccc23)nc1C#N	0.818 ± 0.039	1.04 ± 0.091	1.13 ± 0.062	0.731 ± 0.036	1.16 ± 0.25	1.28 ± 0.4	0.952 (active)
CCC(c1ccc(O)cc1)C(CC)c1ccc(O)cc1 (configuration not stated) [Prestw-699]	0.567 ± 0.043	0.883 ± 0.068	1.02 ± 0.1	0.75 ± 0.13	0.84 ± 0.11	1.06 ± 0.16	0.181 (inactive)
O=C(c1cc2cc(F)ccc2s1)N1CCc2ncncc2C1	1.05 ± 0.099	1.03 ± 0.083	0.898 ± 0.063	0.927 ± 0.064	1.23 ± 0.14	1.12 ± 0.3	1.01 (active)
CC(=O)c1ccc(NC(=O)c2ccccc2C(=O)O)cc1	1.27 ± 0.12	1.14 ± 0.1	1.08 ± 0.12	0.903 ± 0.11	1.14 ± 0.13	1.31 ± 0.29	1 (active)
CCOc1ccc(Cc2cc([C@@H]3O[C@H](SC)[C@@H](O)[C@H](O)[C@H]3O)ccc2Cl)cc1	0.968 ± 0.25	1.27 ± 0.072	1.06 ± 0.098	1.03 ± 0.053	0.957 ± 0.18	1.07 ± 0.11	0.694 (inactive)
Cc1c(OCc2ccc(Cl)cc2)ccc2c(C(F)(F)F)cc(=O)oc12	0.758 ± 0.059	0.94 ± 0.048	1.11 ± 0.17	0.802 ± 0.042	1.06 ± 0.062	1.07 ± 0.094	1.02 (active)

SMILES	NF-kB reporter [1, 4]	NF-kB reporter ([1]; agonist: LPS 0.1 ug/mL)	NF-kB reporter ([1]; agonist: MPLA […])	IRF reporter ([2]; agonist: 3'3'-cGAMP 10 ug/mL)	IRF reporter ([2]; agonist: LPS 0.1 ug/mL)	IRF reporter ([2]; agonist: MPLA […])	viability score [3]
COC(=O)C1=CN(CC2CCCO2)C=C(C(=O)OC)C1c1ccc(OC)cc1 (configuration not stated)	1.1 ± 0.063	1.04 ± 0.079	1.09 ± 0.036	0.913 ± 0.037	0.993 ± 0.057	1.04 ± 0.1	0.993 (active)
CCN(CC)CC#CCOC(=O)C(O)(c1ccccc1)C1CCCCC1 (configuration not stated)	0.65 ± 0.059	1.2 ± 0.094	1.18 ± 0.053	0.92 ± 0.062	1.67 ± 0.11	1.3 ± 0.32	0.293 (inactive)
O=[N+]([O-])c1cc(C(F)(F)F)ccc1N1CCN(CC=Cc2ccccc2)CC1	0.915 ± 0.078	1.07 ± 0.099	0.985 ± 0.071	0.976 ± 0.036	1.47 ± 0.24	1.14 ± 0.12	1.01 (active)
O=C1c2ccc(-c3ccc4c(c3)C(=O)N(CCO)C4=O)cc2C(=O)N1CCO	0.94 ± 0.078	1.03 ± 0.063	0.912 ± 0.1	0.934 ± 0.048	1.33 ± 0.09	1.24 ± 0.3	1 (active)
CC(C)Sc1ccc(CC(=O)N2CCC(S(C)(=O)=O)C2)cc1 (configuration not stated)	0.975 ± 0.12	1.12 ± 0.1	0.973 ± 0.17	0.946 ± 0.053	1.12 ± 0.07	1.29 ± 0.17	0.993 (active)
COc1cc2nc(N3CCN(C(=O)C4COc5ccccc5O4)CC3)nc(N)c2cc1OC.CS(=O)(=O)O (configuration not stated)	0.103 ± 0.014	1.29 ± 0.2	1.2 ± 0.082	0.273 ± 0.017	1.44 ± 0.33	1.97 ± 0.15	0.914 (active)
O=C(NCC1(O)CCc2ccccc2C1)c1cccc(C(F)(F)F)c1 (configuration not stated)	0.848 ± 0.041	0.939 ± 0.1	0.957 ± 0.054	0.989 ± 0.045	1.09 ± 0.26	1.12 ± 0.43	0.994 (active)
COC(=O)C1=C(C)NC(C)=C(C(=O)OC)C1c1ccc(-c2ccc(Cl)cc2Cl)o1	1.01 ± 0.081	0.943 ± 0.064	0.922 ± 0.092	0.872 ± 0.022	1.23 ± 0.11	1.22 ± 0.22	1.02 (active)
O=C(NCC(O)Cc1ccccc1)Nc1ccc(F)cc1 (configuration not stated)	0.893 ± 0.096	0.969 ± 0.077	1.08 ± 0.064	1.04 ± 0.048	1.28 ± 0.3	1.36 ± 0.37	0.971 (active)
Cc1nnc(NC(=O)CSc2nc3ccccc3[nH]2)s1	1.11 ± 0.094	1.01 ± 0.073	0.954 ± 0.078	1.14 ± 0.22	1.01 ± 0.13	1.05 ± 0.2	0.995 (active)
Cc1cc(CCNC(=O)c2nc3ccccc3s2)nn1C	1.1 ± 0.062	0.978 ± 0.12	0.978 ± 0.053	0.953 ± 0.052	1.02 ± 0.048	0.943 ± 0.29	1 (active)
O=C1C2C3C=CC(C4CC34)C2C(=O)N1N=Cc1ccc(-c2ccc(Cl)cc2)o1 (configuration not stated)	1.01 ± 0.14	1.04 ± 0.074	0.924 ± 0.068	0.968 ± 0.034	1.56 ± 0.26	1.15 ± 0.1	1.01 (active)
Cc1cccc(CN2CCN(C(c3ccccc3)c3ccc(Cl)cc3)CC2)c1.Cl.Cl (configuration not stated)	0.289 ± 0.013	0.913 ± 0.1	1.44 ± 0.082	1.35 ± 0.068	1.28 ± 0.27	1.27 ± 0.35	0.272 (inactive)
COc1ccc(C=C2C(=O)N(c3ccc(C(=O)O)cc3)N=C2C)cc1	0.794 ± 0.082	0.977 ± 0.072	1.02 ± 0.092	0.934 ± 0.052	1.22 ± 0.099	1.21 ± 0.17	1.01 (active)
CC(C)(C)CC(=O)Nc1nc2ccc(S(C)(=O)=O)cc2s1	0.987 ± 0.12	1.19 ± 0.068	1.25 ± 0.12	0.787 ± 0.033	0.831 ± 0.11	0.779 ± 0.23	0.948 (active)
C=C1c2cccc(O)c2C(=O)C2=C(O)[C@]3(O)C(=O)C(C(N)=O)=C(O)[C@@H](N(C)C)[C@@H]3[C@@H](O)[C@H]12.Cl	1.16 ± 0.29	0.985 ± 0.064	0.952 ± 0.07	0.914 ± 0.045	1.22 ± 0.23	1.14 ± 0.13	0.962 (active)
CCOC(=O)C1=C(N)OC(C)=C(C(=O)OC)C1c1cccnc1 (configuration not stated)	1.16 ± 0.085	1.11 ± 0.081	1.16 ± 0.074	1.21 ± 0.04	1.12 ± 0.12	1.09 ± 0.095	0.988 (active)
COc1cc(NC(=O)COc2cc(C)c(Cl)c(C)c2)cc(OC)c1	1.02 ± 0.18	0.954 ± 0.078	0.854 ± 0.098	0.93 ± 0.025	1.06 ± 0.12	1.04 ± 0.12	1 (active)
